Bioassay records as filed in PubChem.
IP6K1 inh: inhibitors of human IP6K1 | 140,000 compounds, 0.81% hits | Q92551 | activity change, % (series mostly up to about 58 µM) | IP6K1 kinase, ADP-Glo luminescence, 2 h; hits give low values | AID 1645851; in the data active = activity change below about -25%
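ADP-Glo luminescence measures ADP made by human IP6K1 during a 2 h RT reaction with ATP/IP6 (mix at 1.3 mM/130 uM); top library doses 57.5 and 19.1 uM final.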
HEK293 tox: kills HEK 293 cells | HEK 293 viability, ATP luminescence (CellTiter-Glo), 48-72 h | Potency, µM (top dose mostly 115 µM), without a hit: at the top dose activity change, negative = cytotoxicity, usual class: inhibitors | 94,000 compounds, 6.6% hits; note: potency is the fitted concentration of half-maximal effect; nearly all actives have a fitted effect of over 60% in size
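Pintool-delivered compounds were incubated with HEK 293 cells (250 cells/well) at 37 degree Celsius for 48 or 72 hr. ATP-dependent luminescence (CellTiter-Glo) then reported remaining viable cells.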
Luciferase inh: inhibitors of firefly (Photinus pyralis) luciferase; P08659; purified P. pyralis luciferase, luminescence, biochemical; Potency, µM (doses to about 115 µM), actives largely listed as inhibitors; 76,000 compounds, 2.5% hits; AID 1347043; note: potency is the fitted concentration of half-maximal effect; nearly all actives have a fitted effect of over 65% in size
Target sequence (P08659 whole entry, looked up): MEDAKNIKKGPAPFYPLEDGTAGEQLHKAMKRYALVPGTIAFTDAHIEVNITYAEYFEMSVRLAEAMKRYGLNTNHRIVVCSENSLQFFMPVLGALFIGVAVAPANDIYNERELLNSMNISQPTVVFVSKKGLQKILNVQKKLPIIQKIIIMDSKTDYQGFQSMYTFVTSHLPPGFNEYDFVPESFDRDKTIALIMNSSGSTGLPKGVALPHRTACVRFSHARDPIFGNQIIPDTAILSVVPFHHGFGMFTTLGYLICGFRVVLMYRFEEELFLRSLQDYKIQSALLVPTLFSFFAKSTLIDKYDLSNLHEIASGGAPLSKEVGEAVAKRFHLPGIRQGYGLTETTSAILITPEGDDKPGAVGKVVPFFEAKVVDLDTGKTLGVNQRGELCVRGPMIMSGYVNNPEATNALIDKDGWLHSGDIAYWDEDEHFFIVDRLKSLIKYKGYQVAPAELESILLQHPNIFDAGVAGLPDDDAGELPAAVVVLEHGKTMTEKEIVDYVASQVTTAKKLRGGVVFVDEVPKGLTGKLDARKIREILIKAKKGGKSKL
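Cell-free enzyme assay, 10nM P. pyralis luciferase, luciferin and ATP each at 10uM. Inhibition profiled over a 6-point titration, read as luminescence.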
SNCA expr inhib: inhibitors of alpha-synuclein (SNCA) gene expression. HEK-293 SNCA-luciferase knock-in, luminescence, 24 h. 140,000 compounds, 0.17% hits. Potency, µM (top dose mostly 57.2 µM), inactives show at the top dose activity change, negative = inhibition, actives largely listed as inhibitors;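 note: potency is the fitted concentration of half-maximal effect; plate controls were DMSO cells for no effect and cell-free wells for full effect; nearly all actives have a fitted effect of over 45% in size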
SNCA viab count: cell viability loss counter-screen; HEK-293-SNCA-luc viability, GF-AFC fluorescence, 24 h; Potency, µM (titrated, usually from 57.1 µM), inactives show at the top dose activity change, negative = cytotoxicity, most hits filed as cytotoxic; 150,000 compounds, 0.12% hits; AID 1671193;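 note: potency is the fitted concentration of half-maximal effect; 0% = DMSO-treated cells and -100% = medium-only wells without cells; nearly all actives have a fitted effect of over 30% in size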
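Cytotoxicity counterscreen: after 24 h compound treatment of genome-edited SNCA-luciferase HEK-293 cells, live-cell protease substrate GF-AFC read by fluorescence after 30 min; activity scaled between DMSO (0%) and medium-only (-100%), curves Hill-fitted.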
NIH3T3 tox: cytotoxic compounds in NIH 3T3 cells | NIH 3T3 viability, CellTiter-Glo ATP luminescence, 48-72 h | Potency, µM (doses to about 96.7 µM), for inactives: top-dose activity change, negative = cytotoxicity, actives largely listed as inhibitors | 94,000 compounds, 4.3% hits | AID 1345082; note: potency is the fitted concentration of half-maximal effect; nearly all actives have a fitted effect of over 55% in size
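Mouse fibroblast NIH 3T3 cells, 400 per well, received compound via pintool and were incubated for 48 or 72 hr prior to CellTiter-Glo ATP luminescence measurement.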
Starred values were filed as active, the others as inactive; [ ] = remark or other dose. Sampled rows, rich in hits. Any-hit rate of the full collection: about 7.3%. Unless noted, calls come from the whole dose curve; as a rule, active = well fitted curve in the direction sought with a large enough effect; inconclusive = small, poorly fitted or top-dose-only effect, or another doubt; inactive = no such curve, though single readings can be large; an effect the other way counts as inactive or inconclusive. Unless noted, % is set by controls: 0 for no effect and ±100 for the full control effect.

What do the screens show for `O=C(c1ccncc1)N1CCC2(CC1)NCCc1c2[nH]c2ccccc12`?
IP6K1 inh: 6; HEK293 tox: -20%; Luciferase inh: inactive; SNCA expr inhib: 15%; SNCA viab count: -11%[12.5 µM]; NIH3T3 tox: -25%

Results for N#Cc1cccc(NC(=O)O[C@@H]2CO[C@H]3[C@@H]2OC[C@@H]3Nc2nccc(-c3cccc(C#N)c3)n2)c1 ?
IP6K1 inh: 3; HEK293 tox: inconclusive; Luciferase inh: inactive; SNCA expr inhib: 9%; SNCA viab count: -1%; NIH3T3 tox: -13%

How did CC(=O)Nc1ccc(S(=O)(=O)Nc2ccc([N+](=O)[O-])cc2)cc1 do in these assays?
IP6K1 inh: 27; SNCA expr inhib: -21%[25.6 µM]; SNCA viab count: 26%[23.9 µM]

Results for CCc1noc(-c2cn(C3CCN(C(=O)Cc4ccc(Cl)cc4)CC3)nn2)n1 ?
IP6K1 inh: 30; HEK293 tox: -4%; Luciferase inh: inactive; SNCA expr inhib: -23%; SNCA viab count: -3%; NIH3T3 tox: -26%

How did CCC1Oc2ccc(NC(=O)COc3ccccc3)cc2CN(Cc2ccc(F)cc2)C1=O (configuration not stated) do in these assays?
IP6K1 inh: 10; HEK293 tox: inconclusive; Luciferase inh: inactive; SNCA expr inhib: -11%; SNCA viab count: -1%; NIH3T3 tox: inconclusive

Results for Cc1cc(C)cc(-c2ccc(CN3CCCC3C(=O)NC3CCCC3)cc2)c1 (configuration not stated) ?
IP6K1 inh: 2; HEK293 tox: 28µM*; SNCA expr inhib: inconclusive; SNCA viab count: -8%; NIH3T3 tox: 22µM*

Results for CC(=O)Nc1ccc(C2(C(=O)N(C)Cc3ccccc3)CCCCC2)cc1 ?
IP6K1 inh: 4; HEK293 tox: 50µM*; Luciferase inh: inactive; SNCA expr inhib: inconclusive; SNCA viab count: -12%; NIH3T3 tox: inconclusive

Results for Cn1ncc2c(C(=O)NC3CCCC3)cc(-c3cccc(C(F)(F)F)c3)nc21 ?
IP6K1 inh: 10; HEK293 tox: inconclusive; NIH3T3 tox: inconclusive

How did COc1ccc(OC)c(CN2CCCn3nc(C)c(-c4ccccc4C(C)C)c32)c1 do in these assays?
IP6K1 inh: 19; HEK293 tox: 63µM*; Luciferase inh: inactive; SNCA expr inhib: inconclusive; SNCA viab count: -29%[87.6 µM]; NIH3T3 tox: 35µM*

How did COc1ccccc1OC(C)C(=O)N1CCN(CCc2ccccn2)CC1 (configuration not stated) do in these assays?
IP6K1 inh: -11; SNCA expr inhib: 20µM*; SNCA viab count: -3%

Results for O=C(NCc1cccc(F)c1)c1ccc2c(c1)CC(=O)N2Cc1ccccc1 ?
IP6K1 inh: -3; HEK293 tox: -20%; Luciferase inh: inconclusive; SNCA expr inhib: 13µM*; SNCA viab count: -2%; NIH3T3 tox: inconclusive

How did Cc1noc(C2CC3(CCN(C(=O)C4(c5ccccc5)CC4)CC3)CN2C)n1 (configuration not stated) do in these assays?
IP6K1 inh: 16; HEK293 tox: inactive; SNCA expr inhib: -13%; SNCA viab count: 0%; NIH3T3 tox: -4%

Results for COc1cc(OC)c(NC(=O)Cn2c(C)cc3nc4n(c(=O)c32)CCCCC4)cc1Cl ?
IP6K1 inh: -13; HEK293 tox: -14%; Luciferase inh: inactive; SNCA expr inhib: inconclusive; SNCA viab count: -26%; NIH3T3 tox: -27%

What do the screens show for `CCOc1cc2c(cn1)NCCN(Cc1ccccc1OC)C2`?
IP6K1 inh: -14; HEK293 tox: inconclusive; Luciferase inh: inactive; SNCA expr inhib: -3%[87.6 µM]; SNCA viab count: -3%[87.6 µM]; NIH3T3 tox: inconclusive

Results for CC(C)(C)c1ccc(C(=O)Nc2nc3c(s2)C[C@@H]2[C@](C)(CO)[C@H](O)CC[C@@]2(C)[C@@H]3CC(=O)N2CCC(C(N)=O)CC2)cc1 ?
IP6K1 inh: 7; HEK293 tox: inconclusive; Luciferase inh: inconclusive; SNCA expr inhib: 56%; SNCA viab count: -4%; NIH3T3 tox: 28µM*

What do the screens show for `CNC(=O)c1cc(C2CC2)nc2c1c(C1CCN([S+](=O)([O-])c3ccc(C)cc3)CC1)nn2C`?
IP6K1 inh: -4; HEK293 tox: 50µM*; NIH3T3 tox: inconclusive

Results for COCCNC(=O)[C@@H]1C[C@H](Oc2ccccc2)CN1C(=O)c1cnc(C)cn1 ?
IP6K1 inh: 2; HEK293 tox: 3%; Luciferase inh: inactive; SNCA expr inhib: -16%; SNCA viab count: -7%; NIH3T3 tox: inactive

How did CC(C)N1CC[C@H](c2nc3ccc(C#N)cc3[nH]2)C1 do in these assays?
IP6K1 inh: 9; HEK293 tox: -29%[230 µM]; Luciferase inh: 40µM*; SNCA expr inhib: 107%[87.6 µM]; SNCA viab count: -16%[87.6 µM]; NIH3T3 tox: -11%[230 µM]

What do the screens show for `COCc1ccc2c(c1)c(OC(C)(C)C(=O)N1CCN(C)CC1)nn2Cc1ccccc1`?
IP6K1 inh: -9; HEK293 tox: inconclusive; Luciferase inh: inactive; SNCA expr inhib: inconclusive; SNCA viab count: -14%[87.6 µM]; NIH3T3 tox: inconclusive

How did CC(C)NC(=O)C[C@@H]1C[C@H]2O[C@H](CNC(=O)NCc3ccccc3)[C@@H](O)[C@H]2O1 do in these assays?
IP6K1 inh: -4; HEK293 tox: inactive; Luciferase inh: inactive; SNCA expr inhib: -26%[87.6 µM]; SNCA viab count: -1%[87.6 µM]; NIH3T3 tox: 1%[174 µM]

Results for CC(Cc1ccncc1)Nc1nccc(-c2cnn(-c3ccccc3F)c2)n1 (configuration not stated) ?
IP6K1 inh: 9; HEK293 tox: 35µM*; Luciferase inh: inconclusive; SNCA expr inhib: -16%; SNCA viab count: -24%; NIH3T3 tox: inconclusive

How did O=C1NCCCCCCN(C(=O)C2CC=CC2)[C@H]2C[C@H](c3nc(Cc4ccccc4)no3)C[C@@H]12 do in these assays?
IP6K1 inh: 0; HEK293 tox: inconclusive; Luciferase inh: inactive; SNCA expr inhib: -21%; SNCA viab count: -9%; NIH3T3 tox: inconclusive

What do the screens show for `Cc1cccc(C)c1-c1nc(C(=O)N(C)C)n2ccccc12`?
IP6K1 inh: 30; HEK293 tox: inconclusive; Luciferase inh: inactive; SNCA expr inhib: -1%[87.6 µM]; SNCA viab count: 0%[87.6 µM]; NIH3T3 tox: inconclusive

What do the screens show for `COc1ccc(-c2noc([C@@H]3C[C@H](NCc4ccc(F)cc4)CN3C)n2)cc1`?
IP6K1 inh: -8; HEK293 tox: 100µM*; Luciferase inh: 63µM*; SNCA expr inhib: 72%[87.6 µM]; SNCA viab count: -8%[87.6 µM]; NIH3T3 tox: inconclusive
